FLuc counter = qHTS profiling assay for firefly luciferase inhibitor/activator using purifed enzyme and Km concentrations of substrates (counterscreen for miR-21 project). Luciferin 4-monooxygenase (Photinus pyralis), P08659. purified FLuc, Km substrates, luminescence inhibition. Potency, µM (top dose mostly 57.5 µM), without a hit: top-dose activity change, negative = inhibition, most hits filed as inhibitors. hit rate 6.9% among 360,000;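 further: plate controls were vehicle for no effect and reference inhibitor for full effect; nearly all actives have a fitted effect of over 55% in size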
Target sequence (P08659 whole entry, looked up): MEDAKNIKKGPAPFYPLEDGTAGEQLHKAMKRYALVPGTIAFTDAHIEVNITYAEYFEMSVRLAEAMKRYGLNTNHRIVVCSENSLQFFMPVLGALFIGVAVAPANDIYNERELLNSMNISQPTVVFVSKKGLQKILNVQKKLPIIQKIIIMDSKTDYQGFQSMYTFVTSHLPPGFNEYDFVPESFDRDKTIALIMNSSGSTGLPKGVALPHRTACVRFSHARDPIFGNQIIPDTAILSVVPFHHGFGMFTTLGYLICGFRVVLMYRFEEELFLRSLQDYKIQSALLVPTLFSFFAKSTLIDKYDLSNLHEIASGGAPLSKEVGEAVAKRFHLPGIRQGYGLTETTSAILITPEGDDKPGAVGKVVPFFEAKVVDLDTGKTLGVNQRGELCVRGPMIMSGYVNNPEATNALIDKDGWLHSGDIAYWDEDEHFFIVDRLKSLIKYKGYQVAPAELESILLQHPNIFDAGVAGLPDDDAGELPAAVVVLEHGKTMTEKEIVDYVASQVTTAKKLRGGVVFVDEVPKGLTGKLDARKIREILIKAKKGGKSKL
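Purified P. pyralis luciferase (10nM final) with 10uM D-luciferin and 10uM ATP (Km levels) in 50mM Tris acetate pH 7.5, 10mM Mg acetate, 0.01% Tween-20, 0.05% BSA; qHTS 6-point titration, ~60 µM downward; luminescence read.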
NPC1 promoter act = qHTS Assay for NPC1 Promoter Activators. Huh7 NPC1 promoter luciferase reporter, 24 h. Potency, µM (highest dose often 9.22 µM), for inactives: top-dose activation, hits mostly activators. hit rate 2.4% among 320,000. AID 485313, 2010; further: % of control where 0% means no effect; nearly all actives have a fitted effect of over 60% in size
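NPC1 promoter–luciferase Huh7 cells; 24 h compound; luminescence.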
Rab9 promoter act = qHTS Assay for Rab9 Promoter Activators. hit rate 2.8% among 320,000. Potency, µM (series often up to 9.22 µM), for inactives: top-dose activation, negative = inhibition, actives largely listed as activators. Huh7 Rab9 promoter-luciferase reporter, luminescence, 24 h; further: % of control where 0% means no effect; nearly all actives have a fitted effect of over 60% in size
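Measured in stably transfected Huh7 cells bearing a Rab9 promoter–luciferase construct: 24 h compound treatment at 37 °C, followed by luminescence detection.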
ELG1 repair inh = qHTS screen for small molecules that inhibit ELG1-dependent DNA repair in human embryonic kidney (HEK293T) cells expressing luciferase-tagged ELG1; HEK293T ELG1-luciferase reporter, luminescence, 16 h; DNA damage induced by 5-fluorouridine; hit rate 2.3% among 330,000; Potency, µM (top dose mostly 46.1 µM), for the others: at the top dose activity change, negative = inhibition, usual class: inhibitors; further: on the % scale 0 is the no-effect control and ±100 the full control effect; nearly all actives have a fitted effect of over 55% in size
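5-Fluorouridine DNA damage + compound/DMSO, 2,000 cells/well, 16 h, 37 °C/5% CO2. ONE-Glo, 30 min RT, luminescence. Readout = decrease in reporter signal.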
SMN2 splice enh = qHTS Assay for Enhancers of SMN2 Splice Variant Expression; HEK293 SMN2-luciferase splicing reporter, luminescence, 30-36 h; Potency, µM (top dose mostly 46.1 µM), for inactives: top-dose activity change, positive = activation, actives largely listed as activators; hit rate 2.8% among 210,000; AID 1458, 2008; further: % of control where 0% means no effect; nearly all actives have a fitted effect of over 55% in size
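qHTS luciferase splicing reporter: luminescence rises when SMN2 exon 7 is included in transfected HEK293 cells. Compound exposure lasted 30-36 h at 37C, with 4.5 mM final sodium butyrate as control, followed by a ONE-Glo read.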
ELG1 genotox = qHTS screen for small molecules that induce genotoxicity in human embryonic kidney (HEK293T) cells expressing luciferase-tagged ELG1; hit rate 1.3% among 330,000; HEK293T ELG1-luciferase reporter, luminescence, 16 h; AID 504466, 2011; Potency, µM (titrated, usually from 46 µM), without a hit: at the highest dose activity change, positive = activation, actives largely listed as activators; further: % of control where 0% means no effect; nearly all actives have a fitted effect of over 60% in size
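HEK293T cells expressing luciferase-tagged ELG1 were exposed to compound or DMSO vehicle for 16 hr at 37 °C and 5% CO2. Luciferase activity was then measured with ONE-Glo after 30 min at room temperature.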
ELG1 FLuc counter = qHTS screen for small molecules that inhibit ELG1-dependent DNA repair: Hit Confirmation in Cell-Based Luciferin Assay. Potency, µM (titrated, usually from 46.1 µM), for the others: top-dose activity change, negative = inhibition, hits mostly inhibitors. cell-free firefly luciferase luminescence counter-screen, ViewLux. hit rate 3% among 350. shares compounds with ELG1 repair inh; further: on the % scale 0 is the no-effect control and ±100 the full control effect
ELG1 Luc conf = HTS assay for small molecules that inhibit ELG1-dependent DNA repair in human embryonic kidney (HEK293T) cells expressing luciferase-tagged ELG1: Hit Confirmation. shares compounds with ELG1 repair inh. HEK293T ELG1-luciferase levels, luminescence; cells co-treated with 5-fluorouridine. Potency, µM (titrated, usually from 46.1 µM), without a hit: top-dose activity change, negative = inhibition, most hits filed as inhibitors. hit rate 68% among 670; further: on the % scale 0 is the no-effect control and ±100 the full control effect; nearly all actives have a fitted effect of over 55% in size
ELG1-Luc MMS = confirmation of human ELG1 repair inhibitors, MMS stimulated. hit rate 53% among 670. Potency, µM (series often up to 46.1 µM), inactives show top-dose activity change, negative = inhibition, most hits filed as inhibitors. shares compounds with ELG1 repair inh. HEK293T luciferase-tagged ELG1 level, MMS stimulated; further: on the % scale 0 is the no-effect control and ±100 the full control effect; nearly all actives have a fitted effect of over 60% in size
ELG1 5-FU = qHTS screen for small molecules that inhibit ELG1-dependent DNA repair: Hit Confirmation with 5FU Viability | 670 tested, under 10 active | shares compounds with ELG1 repair inh | AID 624250, 2012 | Potency, µM (highest dose often 46.1 µM), inactives show top-dose activity change, negative = viability loss, usual class: cytotoxic | cell viability with 5-FU, ELG1-dependent repair;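 further: ELG1-luc HEK293T cells cotreated with 5-fluorouridine at 10 µM final; viability measured 16 h after compound addition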
ELG1 MMS viab = qHTS screen for small molecules that inhibit ELG1-dependent DNA repair: Hit Confirmation with MMS Viability; shares compounds with ELG1 repair inh; Cell viability with MMS, ELG1-dependent DNA repair; AID 624251, 2012; Potency, µM (series often up to 46.1 µM), inactives show top-dose activity change, negative = viability loss, usual class: cytotoxic; hit rate 33% among 670;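 further: ELG1-luc HEK293T cells co-treated with 10 µM MMS; viability read 16 h after compound addition; on the % scale 0 is the no-effect control and ±100 the full control effect; nearly all actives have a fitted effect of over 60% in size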
ELG1 unstim viab = qHTS screen for small molecules that inhibit ELG1-dependent DNA repair: Hit Confirmation with Unstimulated Viability Assay; shares compounds with ELG1 repair inh; cell viability counter-screen, unstimulated, luminescence; Potency, µM (titrated, usually from 45.9 µM), for inactives: at the top dose activity change, negative = loss of viability, most hits filed as cytotoxic; hit rate 8% among 900;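 further: compound exposure lasted 16 hours before reading; on the % scale 0 is the no-effect control and ±100 the full control effect; nearly all actives have a fitted effect of over 55% in size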
FLuc biochem = qHTS screen for small molecules that inhibit ELG1-dependent DNA repair: Hit Confirmation in Biochemical Luciferin Assay; hit rate 10% among 350; AID 624253, 2012; shares compounds with ELG1 repair inh; purified firefly luciferase, luminescence counter-screen; Potency, µM (top dose mostly 57.5 µM), without a hit: at the highest dose activity, negative = inhibition, actives largely listed as inhibitors; further: on the % scale 0 is the no-effect control and ±100 the full control effect
* = called active by the depositor; ? = inconclusive; · = no result shown; [ ] = dose if it differs, or a comment. Shown are actives, neighbours in structure and some others; about 9.2% of the full set was active somewhere. The call rests on the fitted dose curve; in most records, active means well fitted curve in the direction sought with a large enough effect; inconclusive means small, poorly fitted or top-dose-only effect, or another doubt; inactive means no such curve, though single readings can be large; an effect the other way counts as inactive or inconclusive. Potency means the concentration at half of the fitted maximal effect.

SMILES	FLuc counter	NPC1 promoter act	Rab9 promoter act	ELG1 repair inh	SMN2 splice enh	ELG1 genotox	ELG1 FLuc counter	ELG1 Luc conf	ELG1-Luc MMS	ELG1 5-FU	ELG1 MMS viab	ELG1 unstim viab	FLuc biochem
COc1cc(Cl)c(C)cc1NC(=O)CN1C(=O)C2CCCCC2C1=O (stereo not given)	4%	-2%	1%	13%	·	0%	·	·	·	·	·	·	·
C=CCCc1ccc(C#N)c(SCc2c(C(=O)OCC)c3cc(OC(C)=O)c(Br)cc3n2C)n1	1%	-32%	-30%	2.3µM*	30%	1%	10%	?	2.8µM*	3%	4µM*	?	3%
CCCCn1c(N)c(-c2nc3ccccc3o2)c2c([N+](=O)[O-])nn(C)c(=O)c21	6%	-3%	-5%	?	0%	-1%	·	?	9%	?	12%	0%	·
Cc1cccc(C(=O)OCC(=O)N2CCCCCC2)c1O	·	3.2µM*	3.2µM*	?	·	?	·	·	·	·	·	?	·
CCC(Sc1nnc2c3ccccc3n(CC)c2n1)C(=O)Nc1sc2c(c1C#N)CCCC2 (stereo not given)	11%	-4%	3%	?	27%	?	·	·	·	·	·	·	·
COc1ccc(-c2cc(C(=O)N(C)Cc3nc4ccccc4c(=O)[nH]3)c3ccccc3n2)cc1OC	·	·	·	2.3µM*	·	-4%	·	2.5µM*	7.1µM*	?	8.9µM*	?	·
CCC(C)C(=O)Nc1nccs1 (stereo not given)	?	9%	3%	?	·	11%	·	·	·	·	·	·	·
Cc1ccsc1C(=O)NCCC(c1ccccc1)c1ccccc1	-1%	1%	-6%	-5%	-11%	0%	·	·	·	·	·	·	·
CC1=C(C(=O)OCc2ccc3c(c2)OCO3)C(c2ccccc2OCc2ccccc2)NC(=O)N1 (stereo not given)	-1%	7%	0%	16µM*	-24%	-31%	-7%	22µM*	?	1%	-12%	?	-8%
CCOC(=O)c1c(C)[nH]c(C(=O)N2CCc3cc(OC)c(OC)cc3C2)c1C	-5%	-2%	-13%	1.5µM*	·	-1%	·	3.5µM*	?	?	-16%	-18%	·
Cc1c(C(=O)Nc2ccc(F)cc2)oc2ccc(S(=O)(=O)N3CCC4(CC3)OCCO4)cc12	3%	0%	-7%	12µM*	-47%	-15%	?	7.1µM*	22µM*	?	25µM*	?	-3%
CN(C)CCCc1cc(C(=O)Nc2ccc(-c3ccncc3)cc2)ccc1O	·	2%[46.1 µM]	-8%[46.1 µM]	·	-2%	·	·	·	·	·	·	·	·
CC(=O)Oc1ccc2c(C)c(CC(=O)N3CCN(C(=O)C4COc5ccccc5O4)CC3)c(=O)oc2c1C (stereo not given)	-4%	-1%	6%	?	·	-7%	-4%	2.5µM*	?	?	?	?	-7%
CCN(C[C@H]1N[C@@](CC)(C(=O)OC)[C@H]2C(=O)N(Cc3ccccc3)C(=O)[C@@H]12)C(=O)c1ccc(C(C)(C)C)cc1	·	·	·	3.7µM*	·	-11%	·	?	7.1µM*	-1%	?	25µM*	·
COc1ccc2c(Cl)c(C(=O)N/N=C/c3cccnc3)sc2c1	?	-1%	-1%	-14%	·	-3%	·	·	·	·	·	·	·
CCCCn1c(N)c(-c2nc3ccccc3o2)c2c([N+](=O)[O-])nn(CC)c(=O)c21	0%	-5%	-3%	2.1µM*	-8%	7%	·	1µM*	16%	?	-1%	-6%	·
NC(=O)c1ccsc1NC(=O)COC(=O)Cc1cccc2ccccc12	?	-5%	-10%	1.6µM*	-40%	-3%	·	?	0.63µM*	0%	1.3µM*	?	·
COc1ccccc1C(=O)NCC(=O)Nc1ccc2c(c1)OCO2	-9%	0%	15%	19%	·	0%	·	·	·	·	·	·	·
O=C(OCC(=O)c1ccccc1Cl)c1cnccn1	?	-6%	2%	5%	-6%	1%	·	·	·	·	·	·	·
CN(C)c1ccc(CNc2ccc3c(c2)ncn3C)cc1	?	-1%	-6%	?	-13%	?	·	·	·	·	·	·	·
Oc1cc2cc(-c3csc(-c4ccc(F)cc4)n3)cc3c2n1CCC3	·	·	·	·	·	·	·	·	·	·	·	1%	·
